Test systems include NCI-H23 lung; NCI-H226 lung; NCI-H322M lung; HOP-62 NSCLC; NCI-H460 lung; HOP-92 NSCLC; NCI-H522 lung; A549/ATCC NSCLC; 786-0 renal; COLO 205 colon.
Experiment in all cases: NCI-60 one-dose screen, 48 h (100 = growth as untreated, 0 = no growth, -100 = all killed)
Holding throughout (settings): 10 µM unless noted

Molecules are shown by their SMILES. About 83,000 compounds went through this panel and 20% of them were active in at least one assay; those are over-represented in the sample as a whole.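 The endpoint reported here, percent growth, reads 100 for growth as untreated, 0 for no net growth and -100 for all cells dead.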 Values without a mark were called inactive. The source made the active and inactive calls. The calls were made as follows: active = growth percent below 10; inactive = the rest.

For `COc1ccc(-c2csc(NC(=O)CSc3nc(-c4ccccc4)cc(=O)[nH]3)n2)cc1`, the growth in the assay with NCI-H23 lung was 51%; with NCI-H226 lung it was 78.7%; in the assay on NCI-H322M lung it was 90.1%; in the assay on HOP-62 NSCLC, 50.7%; in the assay with NCI-H460 lung, 78.7%; with HOP-92 NSCLC, 90.2%. Besides, the growth was 58% with NCI-H522 lung, 64.6% in the assay with A549/ATCC NSCLC, 67.4% in the assay with 786-0 renal and 56.6% with COLO 205 colon.
As to `CCCCCCC1(C)NCCO1` (stereo not given), the growth with NCI-H23 lung is 99.1%; with NCI-H226 lung, 103%; with NCI-H322M lung, 87.3%; in the assay on HOP-62 NSCLC it was 105%; in the assay on NCI-H460 lung it was 106%; in the assay on HOP-92 NSCLC, 102%. Also, the growth with NCI-H522 lung was 100%; in the assay with A549/ATCC NSCLC, 99.4%; with 786-0 renal it was 102%; in the assay with COLO 205 colon, 102%.
Take `C#CCOc1cccc(Nc2ncnc3c(NC(=O)C=C)cccc23)c1`: the growth was 38.9% in the assay on NCI-H23 lung; 52% with NCI-H226 lung; 54.9% in the assay with NCI-H322M lung; 39% in the assay with HOP-62 NSCLC; 12.8% in the assay on NCI-H460 lung; 9.26% (active) in the assay on HOP-92 NSCLC. Besides, the growth in the assay with NCI-H522 lung is -5.23% (active); in the assay on A549/ATCC NSCLC it was 27.5%; in the assay with 786-0 renal, 14%; in the assay on COLO 205 colon, 26.3%.
For `O=C(c1cc2ccccc2o1)c1nn(-c2ccccc2)/c(=N/N=Cc2cn(-c3ccccc3)nc2-c2cc3ccccc3oc2=O)s1`, the growth in the assay with NCI-H23 lung is 99.4%; in the assay on NCI-H226 lung, 99.4%; in the assay with NCI-H322M lung, 92%; in the assay with HOP-62 NSCLC, 97.6%; with NCI-H460 lung it was 106%; in the assay on HOP-92 NSCLC, 73.2%. In addition, the growth is 88% in the assay on NCI-H522 lung, 106% in the assay on A549/ATCC NSCLC, 103% in the assay with 786-0 renal and 117% in the assay on COLO 205 colon.
Turning to `COc1ccc2c(c1)[n+]([O-])c(C(=O)/C=C/C=C(\Cl)c1cc(OC)c(OC)c(OC)c1)c(C)[n+]2[O-]`, the growth in the assay on NCI-H23 lung was 79.7%; with NCI-H226 lung, 103%; in the assay with NCI-H322M lung, 87.5%; in the assay with HOP-62 NSCLC, -3.57% (active); with NCI-H460 lung, 102%; in the assay on HOP-92 NSCLC, 61.3%. In addition, the growth is 56.6% in the assay with NCI-H522 lung, 98.4% with A549/ATCC NSCLC, 61.4% in the assay on 786-0 renal and 127% in the assay on COLO 205 colon.
For `O=[N+]([O-])c1ccc(S(=O)(=O)N2CCN(C3=NS(=O)(=O)c4ccccc4N3c3ccccc3)CC2)cc1`, the growth is 87.2% with NCI-H23 lung; 104% in the assay with NCI-H226 lung; 99.6% in the assay on NCI-H322M lung; 99.7% in the assay on HOP-62 NSCLC; 115% in the assay on NCI-H460 lung; -0.794% (active) with HOP-92 NSCLC. Further, the growth with NCI-H522 lung is 94.5%; in the assay on A549/ATCC NSCLC it was 96.3%; in the assay with 786-0 renal, 96.7%; with COLO 205 colon, 117%.
Regarding `COCCn1cc(-c2nc(-c3cc4cccnc4n3CCOC)cs2)c2cc(OC)ccc21`, the growth in the assay with NCI-H23 lung is 61.5%; with NCI-H226 lung, 63.1%; with NCI-H322M lung, 39.5%; in the assay with HOP-62 NSCLC, 74.7%; with NCI-H460 lung, 40.2%; with HOP-92 NSCLC, 47.1%. The growth in the assay with NCI-H522 lung is 16.7%; with A549/ATCC NSCLC it was 46%; with 786-0 renal, 58.5%; in the assay with COLO 205 colon it was 44.3%.
`CCOC(=O)C(=Cc1cccc(Br)c1)C(=O)OCC`: the growth in the assay on NCI-H23 lung was 17.7%; with NCI-H226 lung, 45.2%; in the assay with NCI-H322M lung, 65.5%; with HOP-62 NSCLC it was 85.1%; in the assay on NCI-H460 lung, 68.2%; in the assay on HOP-92 NSCLC, 12.9%. The growth in the assay with NCI-H522 lung was 23.9%; in the assay on A549/ATCC NSCLC, 41.8%; with 786-0 renal, 47.4%; in the assay with COLO 205 colon, 46.6%.
Consider `COc1ccc2cc(-c3ccc(NC(C)=O)c(=O)o3)ccc2c1`, for which the growth in the assay with NCI-H23 lung was 94.4%; in the assay on NCI-H226 lung, 94.4%; with NCI-H322M lung, 92.2%; in the assay on HOP-62 NSCLC it was 94.3%; in the assay with NCI-H460 lung it was 100%; with HOP-92 NSCLC, 97.8%. Also, the growth is 78.8% with NCI-H522 lung, 87.5% in the assay with A549/ATCC NSCLC, 98.8% in the assay on 786-0 renal and 115% in the assay with COLO 205 colon.
`O=C(CSc1nc2sc3c(c2c(=O)n1-c1ccccc1)CCCCC3)N/N=C/c1ccc(F)cc1`: the growth in the assay on NCI-H23 lung is 37.7%; in the assay on NCI-H226 lung, 86.9%; in the assay with NCI-H322M lung it was 67.5%; in the assay with HOP-62 NSCLC, 19.9%; with NCI-H460 lung it was 1.12% (active); in the assay with HOP-92 NSCLC it was 82.6%. Also, the growth in the assay with NCI-H522 lung was 44.3%; in the assay with A549/ATCC NSCLC, 9.73% (active); in the assay with 786-0 renal it was 64.1%; in the assay with COLO 205 colon, 33%.
`COC(=O)c1cc(-c2ccc(S(C)(=O)=O)cc2)[nH]c1N/N=C/c1c(Cl)cccc1Cl`: the growth in the assay with NCI-H23 lung is 29.6%; in the assay with NCI-H226 lung it was 47.5%; in the assay on NCI-H322M lung, 15.4%; in the assay with HOP-62 NSCLC, 3.22% (active); in the assay with NCI-H460 lung it was 3.65% (active); in the assay on HOP-92 NSCLC, 18.9%. In addition, the growth is -15.1% (active) with NCI-H522 lung, 25.2% with A549/ATCC NSCLC, 5.08% (active) in the assay with 786-0 renal and -19.3% (active) with COLO 205 colon.
For the molecule `O=C1/C(=C/c2cccs2)SC(=S)N1CCCN1CCOCC1`, the growth with NCI-H23 lung is 96.7%; in the assay on NCI-H226 lung, 95.5%; in the assay on NCI-H322M lung it was 94.7%; in the assay on HOP-62 NSCLC, 111%; in the assay on NCI-H460 lung it was 99%; in the assay on HOP-92 NSCLC, 23%. The growth with NCI-H522 lung was 71.5%; with A549/ATCC NSCLC, 93.2%; in the assay with 786-0 renal it was 92.7%; with COLO 205 colon, 111%.

Source of the values: PubChem BioAssay (NCI).
